# A number with no mark means an inactive call.
# Assays:
# Assay in all cases: log2 ratio of Biotin-Ahx-Ub-VS probe labelling (compound/DMSO); higher = less target engagement, active = hit call of the paper (q ≤ 0.05, log2 ratio ≤ -1)
# Conditions in all cases: treatment time: 3 h
# [1] = compound: CCC1N(CCc2sccc12)C(=O)CCl
# Procedure, shortened: (§1)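 HEK293T lysate (495 µg per sample, in Tris/CHAPS/IGEPAL buffer with protease inhibitors) was exposed in triplicate to compound at 50 or 200 µM, or to DMSO, for 3 h, then to Biotin-Ahx-Ub-VS (0.5 µM final) for 1 h. The labelled DUBs were enriched on NeutrAvidin, digested with LysC and trypsin, and analysed by diaPASEF LC-MS/MS. Average base-two log ratios of compound over DMSO came from median-normalised label-free quantities by unpaired t-test. Only proteins with at least 2 unique peptides were used.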
# [2] = compound: CN1c2ccccc2C(CS1(=O)=O)NC(=O)CCl
# Procedure, shortened: as §1
# [3] = compound: Cl.ClCC(=O)N1CCc2ncncc2C1
# Procedure, shortened: as §1
# [4] = compound: Cl.Cn1ncc2C(CCCc12)NC(=O)CCl
# Procedure, shortened: as §1
# [5] = compound: ClCC(=O)NC1CCOc2ccccc12
# Procedure, shortened: as §1
# [6] = compound: ClCC(=O)NC1CCCc2ccccc12
# Procedure, shortened: (§2)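 In triplicate, 495 µg portions of HEK293T lysate in Tris/CHAPS/IGEPAL buffer with protease inhibitors received compound across a concentration series or vehicle for 3 h, followed by 1 h with 0.5 µM final Biotin-Ahx-Ub-VS. After NeutrAvidin enrichment and LysC/trypsin digestion, the labelled deubiquitinases were measured by diaPASEF LC-MS/MS and quantified label-free in Spectronaut with global-median normalisation. Each value is an average compound-to-vehicle ratio from an unpaired t-test, expressed as log2 and restricted to proteins having two or more unique peptides.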
# [7] = compound: ClCC(=O)N[C@@H]1CCCc2ccccc12
# Procedure, shortened: as §2
# [8] = compound: ClCC(=O)N[C@H]1CCCc2ccccc12
# Procedure, shortened: as §2
# [9] = compound: CCC1N(CCc2cc(OC)c(Cl)cc12)C(=O)CCl
# Procedure, shortened: as §1
# [10] = compound: CCCC1N(CCc2cc(OC)c(OC)cc12)C(=O)CCl
# Procedure, shortened: as §1
# Sequence of UniProt Q4G0A6 (Q4G0A6 whole entry): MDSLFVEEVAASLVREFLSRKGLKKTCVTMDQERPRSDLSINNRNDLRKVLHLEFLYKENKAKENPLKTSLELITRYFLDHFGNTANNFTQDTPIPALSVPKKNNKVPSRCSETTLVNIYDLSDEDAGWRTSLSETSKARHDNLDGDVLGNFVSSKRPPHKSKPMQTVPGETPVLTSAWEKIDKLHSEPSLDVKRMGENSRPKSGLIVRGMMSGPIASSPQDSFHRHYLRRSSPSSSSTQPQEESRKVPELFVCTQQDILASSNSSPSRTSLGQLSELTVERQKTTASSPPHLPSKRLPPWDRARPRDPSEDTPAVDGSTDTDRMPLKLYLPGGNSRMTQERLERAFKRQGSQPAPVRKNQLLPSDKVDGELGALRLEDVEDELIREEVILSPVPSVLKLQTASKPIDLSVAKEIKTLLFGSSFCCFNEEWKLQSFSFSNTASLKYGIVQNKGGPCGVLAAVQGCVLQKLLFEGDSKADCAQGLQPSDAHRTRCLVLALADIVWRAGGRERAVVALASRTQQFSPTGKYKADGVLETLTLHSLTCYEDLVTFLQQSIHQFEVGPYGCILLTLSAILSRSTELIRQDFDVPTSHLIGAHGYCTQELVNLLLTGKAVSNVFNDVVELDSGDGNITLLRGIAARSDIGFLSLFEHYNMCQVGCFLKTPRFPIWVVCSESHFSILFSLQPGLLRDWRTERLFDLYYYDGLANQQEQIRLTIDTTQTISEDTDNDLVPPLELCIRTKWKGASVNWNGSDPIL
# Sequence of UniProt Q53GS9 (Q53GS9 whole entry): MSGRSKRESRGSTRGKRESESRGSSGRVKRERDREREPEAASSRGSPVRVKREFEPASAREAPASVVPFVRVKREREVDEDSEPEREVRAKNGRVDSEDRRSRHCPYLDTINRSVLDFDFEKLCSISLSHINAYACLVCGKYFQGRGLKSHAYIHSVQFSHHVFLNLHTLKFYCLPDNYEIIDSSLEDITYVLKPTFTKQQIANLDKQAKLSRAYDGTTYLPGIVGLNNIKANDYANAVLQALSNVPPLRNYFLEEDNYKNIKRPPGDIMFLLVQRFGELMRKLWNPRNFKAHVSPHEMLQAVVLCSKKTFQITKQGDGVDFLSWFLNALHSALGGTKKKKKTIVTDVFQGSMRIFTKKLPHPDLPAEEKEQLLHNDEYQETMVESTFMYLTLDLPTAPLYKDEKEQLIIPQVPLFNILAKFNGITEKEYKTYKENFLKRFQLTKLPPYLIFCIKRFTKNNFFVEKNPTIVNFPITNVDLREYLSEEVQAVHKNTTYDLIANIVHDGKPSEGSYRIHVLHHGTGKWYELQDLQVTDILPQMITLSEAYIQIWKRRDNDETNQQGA
target,measurement,setting,value
USP39 (UniProt Q53GS9),log2 ratio of Biotin-Ahx-Ub-VS probe labelling,[1]; compound concentration: 50uM,0.0546
same,log2 ratio of Biotin-Ahx-Ub-VS probe labelling,[1]; compound concentration: 200uM,-0.102
same,log2 ratio of Biotin-Ahx-Ub-VS probe labelling,[2]; compound concentration: 50uM,-0.157
same,log2 ratio of Biotin-Ahx-Ub-VS probe labelling,[2]; compound concentration: 200uM,-0.0618
same,log2 ratio of Biotin-Ahx-Ub-VS probe labelling,[3]; compound concentration: 50uM,0.0365
same,log2 ratio of Biotin-Ahx-Ub-VS probe labelling,[3]; compound concentration: 200uM,-0.18
same,log2 ratio of Biotin-Ahx-Ub-VS probe labelling,[4]; compound concentration: 50uM,0.0136
same,log2 ratio of Biotin-Ahx-Ub-VS probe labelling,[4]; compound concentration: 200uM,-0.0545
same,log2 ratio of Biotin-Ahx-Ub-VS probe labelling,[5]; compound concentration: 50uM,0.225
same,log2 ratio of Biotin-Ahx-Ub-VS probe labelling,[5]; compound concentration: 200uM,-0.157
same,log2 ratio of Biotin-Ahx-Ub-VS probe labelling,[6]; compound concentration: 0.78uM,-0.0849
same,log2 ratio of Biotin-Ahx-Ub-VS probe labelling,[6]; compound concentration: 1.56uM,0.00415
same,log2 ratio of Biotin-Ahx-Ub-VS probe labelling,[6]; compound concentration: 3.13uM,-0.107
same,log2 ratio of Biotin-Ahx-Ub-VS probe labelling,[6]; compound concentration: 6.25uM,-0.121
same,log2 ratio of Biotin-Ahx-Ub-VS probe labelling,[6]; compound concentration: 12.5uM,-0.133
same,log2 ratio of Biotin-Ahx-Ub-VS probe labelling,[6]; compound concentration: 25uM,-0.219
same,log2 ratio of Biotin-Ahx-Ub-VS probe labelling,[6]; compound concentration: 50uM,-0.32
same,log2 ratio of Biotin-Ahx-Ub-VS probe labelling,[6]; compound concentration: 100uM,-0.0966
same,log2 ratio of Biotin-Ahx-Ub-VS probe labelling,[6]; compound concentration: 200uM,-0.188
same,log2 ratio of Biotin-Ahx-Ub-VS probe labelling,[7]; compound concentration: 0.78uM,-0.138
same,log2 ratio of Biotin-Ahx-Ub-VS probe labelling,[7]; compound concentration: 1.56uM,-0.0134
same,log2 ratio of Biotin-Ahx-Ub-VS probe labelling,[7]; compound concentration: 3.13uM,0.0533
same,log2 ratio of Biotin-Ahx-Ub-VS probe labelling,[7]; compound concentration: 6.25uM,-0.0819
same,log2 ratio of Biotin-Ahx-Ub-VS probe labelling,[7]; compound concentration: 12.5uM,-0.132
same,log2 ratio of Biotin-Ahx-Ub-VS probe labelling,[7]; compound concentration: 25uM,-0.181
same,log2 ratio of Biotin-Ahx-Ub-VS probe labelling,[7]; compound concentration: 50uM,-0.277
same,log2 ratio of Biotin-Ahx-Ub-VS probe labelling,[7]; compound concentration: 100uM,-0.108
same,log2 ratio of Biotin-Ahx-Ub-VS probe labelling,[7]; compound concentration: 200uM,-0.208
same,log2 ratio of Biotin-Ahx-Ub-VS probe labelling,[8]; compound concentration: 0.78uM,0.0296
same,log2 ratio of Biotin-Ahx-Ub-VS probe labelling,[8]; compound concentration: 1.56uM,-0.22
same,log2 ratio of Biotin-Ahx-Ub-VS probe labelling,[8]; compound concentration: 3.13uM,-0.0221
same,log2 ratio of Biotin-Ahx-Ub-VS probe labelling,[8]; compound concentration: 6.25uM,-0.000844
same,log2 ratio of Biotin-Ahx-Ub-VS probe labelling,[8]; compound concentration: 12.5uM,-0.0179
same,log2 ratio of Biotin-Ahx-Ub-VS probe labelling,[8]; compound concentration: 25uM,-0.167
same,log2 ratio of Biotin-Ahx-Ub-VS probe labelling,[8]; compound concentration: 50uM,-0.0419
same,log2 ratio of Biotin-Ahx-Ub-VS probe labelling,[8]; compound concentration: 100uM,-0.206
same,log2 ratio of Biotin-Ahx-Ub-VS probe labelling,[8]; compound concentration: 200uM,-0.187
same,log2 ratio of Biotin-Ahx-Ub-VS probe labelling,[9]; compound concentration: 50uM,0.209
same,log2 ratio of Biotin-Ahx-Ub-VS probe labelling,[9]; compound concentration: 200uM,0.0808
same,log2 ratio of Biotin-Ahx-Ub-VS probe labelling,[10]; compound concentration: 50uM,-0.0814
same,log2 ratio of Biotin-Ahx-Ub-VS probe labelling,[10]; compound concentration: 200uM,-0.0567
MINDY4 (UniProt Q4G0A6),log2 ratio of Biotin-Ahx-Ub-VS probe labelling,[1]; compound concentration: 50uM,-0.62
same,log2 ratio of Biotin-Ahx-Ub-VS probe labelling,[1]; compound concentration: 200uM,0.797
same,log2 ratio of Biotin-Ahx-Ub-VS probe labelling,[2]; compound concentration: 50uM,-4.18 (active)
same,log2 ratio of Biotin-Ahx-Ub-VS probe labelling,[2]; compound concentration: 200uM,0.688
same,log2 ratio of Biotin-Ahx-Ub-VS probe labelling,[3]; compound concentration: 50uM,0.73
same,log2 ratio of Biotin-Ahx-Ub-VS probe labelling,[3]; compound concentration: 200uM,-0.108
same,log2 ratio of Biotin-Ahx-Ub-VS probe labelling,[4]; compound concentration: 50uM,0.308
same,log2 ratio of Biotin-Ahx-Ub-VS probe labelling,[4]; compound concentration: 200uM,0.136
same,log2 ratio of Biotin-Ahx-Ub-VS probe labelling,[5]; compound concentration: 50uM,0.825
same,log2 ratio of Biotin-Ahx-Ub-VS probe labelling,[5]; compound concentration: 200uM,0.522
same,log2 ratio of Biotin-Ahx-Ub-VS probe labelling,[6]; compound concentration: 0.78uM,-2.83 (active)
same,log2 ratio of Biotin-Ahx-Ub-VS probe labelling,[6]; compound concentration: 1.56uM,-3.43 (active)
same,log2 ratio of Biotin-Ahx-Ub-VS probe labelling,[6]; compound concentration: 3.13uM,-2.24 (active)
same,log2 ratio of Biotin-Ahx-Ub-VS probe labelling,[6]; compound concentration: 6.25uM,-2.62 (active)
same,log2 ratio of Biotin-Ahx-Ub-VS probe labelling,[6]; compound concentration: 12.5uM,-1.89 (active)
same,log2 ratio of Biotin-Ahx-Ub-VS probe labelling,[6]; compound concentration: 25uM,-2.3 (active)
same,log2 ratio of Biotin-Ahx-Ub-VS probe labelling,[6]; compound concentration: 50uM,-2.78 (active)
same,log2 ratio of Biotin-Ahx-Ub-VS probe labelling,[6]; compound concentration: 100uM,-2.85 (active)
same,log2 ratio of Biotin-Ahx-Ub-VS probe labelling,[6]; compound concentration: 200uM,-2.45 (active)
same,log2 ratio of Biotin-Ahx-Ub-VS probe labelling,[7]; compound concentration: 0.78uM,-0.837
same,log2 ratio of Biotin-Ahx-Ub-VS probe labelling,[7]; compound concentration: 1.56uM,-1.89 (active)
same,log2 ratio of Biotin-Ahx-Ub-VS probe labelling,[7]; compound concentration: 3.13uM,-2.16 (active)
same,log2 ratio of Biotin-Ahx-Ub-VS probe labelling,[7]; compound concentration: 6.25uM,-1.61 (active)
same,log2 ratio of Biotin-Ahx-Ub-VS probe labelling,[7]; compound concentration: 12.5uM,-0.893
same,log2 ratio of Biotin-Ahx-Ub-VS probe labelling,[7]; compound concentration: 25uM,-2.02 (active)
same,log2 ratio of Biotin-Ahx-Ub-VS probe labelling,[7]; compound concentration: 50uM,-1.96 (active)
same,log2 ratio of Biotin-Ahx-Ub-VS probe labelling,[7]; compound concentration: 100uM,-1.48 (active)
same,log2 ratio of Biotin-Ahx-Ub-VS probe labelling,[7]; compound concentration: 200uM,-1.33 (active)
same,log2 ratio of Biotin-Ahx-Ub-VS probe labelling,[8]; compound concentration: 0.78uM,-2.37 (active)
same,log2 ratio of Biotin-Ahx-Ub-VS probe labelling,[8]; compound concentration: 1.56uM,-1.3 (active)
same,log2 ratio of Biotin-Ahx-Ub-VS probe labelling,[8]; compound concentration: 3.13uM,-1.21 (active)
same,log2 ratio of Biotin-Ahx-Ub-VS probe labelling,[8]; compound concentration: 6.25uM,-3.95 (active)
same,log2 ratio of Biotin-Ahx-Ub-VS probe labelling,[8]; compound concentration: 12.5uM,-1.25 (active)
same,log2 ratio of Biotin-Ahx-Ub-VS probe labelling,[8]; compound concentration: 25uM,-1.1 (active)
same,log2 ratio of Biotin-Ahx-Ub-VS probe labelling,[8]; compound concentration: 50uM,-1.99 (active)
same,log2 ratio of Biotin-Ahx-Ub-VS probe labelling,[8]; compound concentration: 100uM,-1.91 (active)
same,log2 ratio of Biotin-Ahx-Ub-VS probe labelling,[8]; compound concentration: 200uM,-2.54 (active)
same,log2 ratio of Biotin-Ahx-Ub-VS probe labelling,[9]; compound concentration: 50uM,0.0614
same,log2 ratio of Biotin-Ahx-Ub-VS probe labelling,[9]; compound concentration: 200uM,-0.042
same,log2 ratio of Biotin-Ahx-Ub-VS probe labelling,[10]; compound concentration: 50uM,0.725
same,log2 ratio of Biotin-Ahx-Ub-VS probe labelling,[10]; compound concentration: 200uM,-0.113

# From the supplement of paper PMC11732987, “Enantioselective OTUD7B fragment discovery through chemoproteomics screening and high-throughput optimisation” (Communications Chemistry, 2025)
